In PubChem BioAssay AID431 (Sanford-Burnham Center for Chemical Genomics, 2006):
Screen size: about 63,000 compounds; about 1,100 (1.7%) were called active. The full list was thinned out, with actives kept by preference. Potency and affinity values are given separately. A number with no mark means an inactive call.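 How the source made its calls: active means compounds whose percent cytotoxicity in the single-dose primary screen, scaled between solvent and toxic-drug controls, exceeds 50; inactive means the rest.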

experiment: viability loss of HPDE-C7K cells – cell-based, fluorescence, HTS, primary screen (AID 431); conditions: HPDE-C7K KRASV12 cells, Alamar Blue viability, 48 h; at 10 µM; stronger effect = higher value;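 further: 0% = DMSO solvent wells and 100% = doxorubicin-treated wells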

Compound | cytotoxicity
O=S(=O)(c1ccc(Oc2ccc(S(=O)(=O)N3CCOCC3)cc2)cc1)N1CCOCC1 | -9%
CCOC(=O)c1ccc(NC(=O)C2CCN(S(=O)(=O)c3ccccc3)CC2)cc1 | 6.6%
COc1ccc2c(c1)CCc1c(C(=O)Nc3ccn(Cc4ccc(C)cc4)n3)noc1-2 | -1.5%
CCCCn1cnc2sc3c(c2c1=N)CCCC3 | -7.6%
COc1ccc(NC(=O)c2cc(-c3cc(C)cc(C)c3O)n[nH]2)cc1Cl | 70.7% (active)
O=C(NCc1ccco1)c1cc2ccccc2o1 | 7.8%
COCCNS(=O)(=O)c1ccc2c(c1)C(=O)c1cc(S(=O)(=O)NCCOC)ccc1-2 | -5.8%
CCOC(=O)C1CCN(Cc2ccccc2C(F)(F)F)CC1 | -13.3%
CCCCOC(=O)CSc1nc(N)c(C#N)c(-c2ccc(OC)cc2)c1C#N | -26.1%
Cc1cc(C)nc(NC(=O)c2cccc(Cl)c2)n1 | -1.9%
Cc1nc(NC(=O)c2csc3ccccc23)sc1C | 2.8%
O=P(O)(CCc1ccccc1)CN1CCCCC1 | 2.1%
CSc1nc(SCC(=O)NCc2ccco2)c2c3c(sc2n1)COC(C)(C)C3 | 50.1% (active)
O=C1c2ccccc2NC(c2ccco2)N1O (centres undefined) | 9.4%
Cn1c(=O)c2c(nc(Br)n2Cc2c(F)cccc2Cl)n(C)c1=O | -11.4%
CCC1(C)Cc2c(sc3nc4n(c(=O)c23)CCS4)CO1 (centres undefined) | 20.1%
CCCc1nnc(NC(=O)c2cccc(OC)c2)s1 | -25.2%
Oc1ccc(-c2[nH]ncc2-c2ccc(Cl)cc2)c(O)c1 | 49.9%
Cn1c(SCC(=O)NCc2cccs2)nnc1-c1cccs1 | -2.7%
FC(F)Oc1cccc2cccnc12 | 3.1%
c1ccc(-c2nc(N3CCN(c4ccccc4)CC3)nc(-n3ccnc3)n2)cc1 | 30.8%
Cc1ccc(-c2nc(NCCN3CCOCC3)c3ccccc3n2)cc1 | 40.5%
CC(CN1CCOCC1)OC(=O)c1ccc2c(c1)OCCO2 (centres undefined) | 9.2%
Cc1[nH]c2ccc(-c3nnc(SCC(=O)c4ccccc4F)o3)cc2c1C | 78.5% (active)
COc1ccc(CCNC2CC(=O)N(CCc3ccc(OC)c(OC)c3)C2=O)cc1OC (centres undefined) | 6.1%

Compound | cytotoxicity
COc1cc(C2c3c(n[nH]c3C)C(=O)N2c2ccc(Br)cc2)ccc1O (centres undefined) | 37.4%
CCOC(=O)Cc1c(C)c2ccc(N(CC)CC)cc2oc1=O | -21.9%
O=C(COc1ccc2ccccc2c1Br)N1CCOCC1 | -30.2%
COc1ccc(/C=N/n2cnnc2SCc2ccccc2)cc1 | 5.9%
COc1ccc(Br)cc1C(=O)Nc1cccc(NC(=O)c2ccco2)c1 | 0.2%
CC1(C)c2ssc(=S)c2-c2ccccc2N1C(=O)c1ccco1 | -6.9%
N#CCCS(=O)(=O)c1nnnn1-c1ccccc1 | 67.8% (active)
c1ccc(C(CN2CCOCC2)c2ccccc2)cc1 | -15.2%
CCOC(=O)c1c(CN2CCCCC2)n(C)c2cc(Br)c(OC)cc12 | 16.9%
Cc1ccc(-c2nc3cccnc3o2)cc1NC(=O)COc1ccc(Cl)cc1C | 0.4%
O=C(CSc1nnc(Cc2ccccc2)o1)N1CCc2ccccc21 | -9.6%
O=C(CN1CCCCC1)Nc1ccccc1NC(=O)CN1CCCCC1 | -8.2%
Cc1csc(NC(=O)c2c(O)c3cccc4c3n(c2=O)CCC4)n1 | -16.1%
COc1ccc(CCNC(=O)CC2Nc3cc(C)c(C)cc3NC2=O)cc1OC (centres undefined) | 0%
COCCn1c(=N)c(C(=O)NCCc2ccccc2)cc2c(=O)n3cccc(C)c3nc21 | -1.7%
Cn1c(N2CCC(C(N)=O)CC2)nc2c1c(=O)n(Cc1ccc(Cl)cc1)c(=O)n2C | 16.9%
CCOC(=O)c1sc(NC(=O)CSc2nc3c(cc2C#N)CCCCCC3)c(C#N)c1C | 81.6% (active)
Cc1ccc2nc(-c3ccccn3)oc2c1 | 9.5%
COC(=O)c1ccc(-c2nc3ccccc3o2)cc1 | -20.7%
O=C(CSC1=NCCS1)NC1CCCCC1 | 3.6%
O=C(Nc1ccccc1C(=O)N1CCOCC1)c1ccco1 | 3.4%
Cc1csc(NC(=O)C2CCN(C(=O)CSc3nnc(C)n3Cc3ccccc3)CC2)n1 | -14%
CN1CCN(Cc2cc(COCc3ccccc3)c3cccnc3c2O)CC1 | 4.8%
O=c1oc2cc(O)ccc2c2oc3cc(O)ccc3c12 | 41%
O=C(CSc1nc2ccccc2s1)NC(=O)NCc1ccco1 | 87.6% (active)

Compound | cytotoxicity
O=C(c1ccco1)N1c2ccccc2Sc2ccccc21 | 4.1%
COC(=O)c1coc(-c2ccc(C)cc2)c1C(=O)OC | -19.4%
CCCc1[nH]nc2c1C(c1ccncc1)C(C#N)=C(N)O2 (centres undefined) | -1.2%
CCC(=O)Nc1cc(NC(=O)CSc2ncc(-c3ccc(F)cc3)n2Cc2ccco2)ccc1C | 3.3%
Cn1c(=O)[nH]c(=O)c2c1nc(N1CCOCC1)n2CC(O)COc1ccccc1 (centres undefined) | -14.2%
CCc1nc(SCC(=O)Nc2cc(C)on2)n[nH]1 | -9.6%
Cc1sc2ncnc(NCc3ccco3)c2c1C | 0.5%
CC(C)C[C@H](NC(=O)NCc1ccc(Cl)cc1)C(=O)O | 5.3%
COc1cc(C2N(c3ccccc3)CCN2c2ccccc2)ccc1OC(C)=O | -13.9%
O=C(NCc1ccccc1)N1CCC(c2nc3ccccc3[nH]2)CC1 | -0.6%
O=C(CSc1nnnn1-c1ccc2c(c1)OCCO2)c1cccc2c1OCCO2 | 10.2%
CC1CCN(c2nnc(N3CCC(C)CC3)c3ccccc23)CC1 | -2.9%
CCOC(=O)C(NC(=O)c1ccccc1)=C1CCCCC1 | -19.2%
O=S1(=O)C=C(SCCN2CCCCC2)c2ccccc21 | 6.2%
N#Cc1nc(Cc2cccc3ccccc23)oc1NCc1ccco1 | 63.1% (active)
Cc1n[nH]c(C)c1S(=O)(=O)N1CCCC(C(=O)NC2CCCCC2)C1 (centres undefined) | -3.4%
O=C(OCc1ccccc1Cl)c1ccc(-n2cnnc2)cc1 | -8%
CC(Oc1ccc(Cl)cc1Cl)c1nc(-c2ccc(NC(=O)c3cccnc3)cc2)no1 (centres undefined) | 59.3% (active)
CCCCn1c(=N)n(CC(O)COc2cccc(C)c2)c2ccccc21 (centres undefined) | 50.9% (active)
CCN1C(=O)CS/C1=N\c1nccs1 | -4.6%
O=C(Nc1cccnc1N1CCOCC1)c1ccco1 | -0.2%
CC(CC1C(C#N)=C(N)OC2=C1C(=O)CCC2)c1ccccc1 (centres undefined) | -2.7%
COc1ccc(C2=CC(c3c(C)nn(-c4ccccc4)c3Cl)n3nnnc3N2)cc1OC (centres undefined) | 84.4% (active)
CC1CCc2nn(CC(=O)N3CCCCCC3)cc2C1 (centres undefined) | 2.2%
Cc1ccc(C2c3c(-c4ccccc4O)n[nH]c3C(=O)N2Cc2ccncc2)cc1 (centres undefined) | 8.5%

Compound | cytotoxicity
COc1ccc(-n2nnc3c(SCc4ccccc4)ncnc32)cc1 | 2.7%
CCn1c2c(c3cc(C(=O)O)ccc31)CCCC2=O | -19.1%
Cc1ccccc1OCC(O)Cn1c(SC(C)C)nc2c1c(=O)[nH]c(=O)n2C (centres undefined) | -16.9%
COc1cccc(C(=O)N(CN2CCCC2=O)c2cccc(Cl)c2)c1 | -17.4%
Cn1cc(/C=N/n2cnc3scc(-c4ccc(Cl)cc4)c3c2=O)c2ccccc21 | 77.5% (active)
C=CCn1c(=O)c(C(=O)Nc2ccccc2C(=O)OCC)c(O)c2ccccc21 | -8.6%
COc1cccc(-c2nnn(CC(=O)NC3CCCC3)n2)c1OC | 3.1%
COc1ccc(-c2[nH]ncc2Oc2ccccc2OC)c(O)c1 | 42.5%
CN(C)c1nc(SCCOC(=O)Nc2ccccc2)nc(N(C)C)n1 | 16.1%
CCOC(=O)C1=C(N)n2c(s/c(=C\c3cccnc3)c2=O)=C(C(=O)OC)C1c1cccnc1 (centres undefined) | -15.5%
CCN(CC)S(=O)(=O)c1ccc(N2CCCC2)c(C(=O)OCC(=O)/C(C#N)=C(\C)N)c1 | 10.5%
Cc1cc(C(=O)Oc2ccccc2C(=O)O)c(C)o1 | -8%
CC(=O)N1C(=O)C2(Nc3ccccc3N2)c2ccccc21 | 2.8%
CCOC(=O)c1c(NC(N)=O)sc(C)c1C | 7.3%
CC(=O)O[C@@]12CO[C@@H]1C[C@H](O)[C@@]1(C)C(=O)[C@H](O)C3=C(C)[C@@H](OC(=O)[C@H](O)[C@@H](NC(=O)OC(C)(C)C)c4ccccc4)C[C@](O)([C@@H](OC(=O)c4ccccc4)[C@H]21)C3(C)C | 52.1% (active)
O=C(O)c1ccc2c3c(ncnc13)-c1ccccc1C2=O | 75.9% (active)
CCOC(=O)c1nnn(-c2nonc2N)c1CSc1ccccn1 | -3.2%
CCOc1ccc(NC(=O)CN2CCN(CC(=O)Nc3ccc4c(c3)OCCO4)CC2)cc1 | -5.7%
CCCCS(=O)(=O)c1sc2nc3c(cc2c1N)CCCC3 | -4.6%
COc1cccc(C(O)c2cnc(C(C)C)n2C)c1OC (centres undefined) | 10.6%
COc1ccc(C(=O)c2ccc(OC)c(OC)c2)cc1OC | -8.4%
COC(=O)c1[nH]c2c(c1C)C(=O)CC(c1cccs1)C2 (centres undefined) | 75.6% (active)
CCOC(=O)C1CCN(c2nc3ccccc3nc2C(C#N)C(=O)OC(C)C)CC1 (centres undefined) | 62.8% (active)
O=C(Nc1nc2c(s1)C(=O)CCC2)c1ccccc1 | -6.7%
